Percent response (surface receptor) data for three molecules are collected here from PubChem BioAssay AID540358 (NMMLSC, 2011).

Structures are written as SMILES. Out of some 1,100 compounds screened, about 260 (24%) were called active.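 Rule for the calls: active = surface receptor percent response at or below 58%, roughly 3 SD from nonfluorescent compounds; inactive = the rest.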 Only a sample is shown.

Beta-2 adrenergic receptor (Homo sapiens), sequence (P07550 whole entry, looked up): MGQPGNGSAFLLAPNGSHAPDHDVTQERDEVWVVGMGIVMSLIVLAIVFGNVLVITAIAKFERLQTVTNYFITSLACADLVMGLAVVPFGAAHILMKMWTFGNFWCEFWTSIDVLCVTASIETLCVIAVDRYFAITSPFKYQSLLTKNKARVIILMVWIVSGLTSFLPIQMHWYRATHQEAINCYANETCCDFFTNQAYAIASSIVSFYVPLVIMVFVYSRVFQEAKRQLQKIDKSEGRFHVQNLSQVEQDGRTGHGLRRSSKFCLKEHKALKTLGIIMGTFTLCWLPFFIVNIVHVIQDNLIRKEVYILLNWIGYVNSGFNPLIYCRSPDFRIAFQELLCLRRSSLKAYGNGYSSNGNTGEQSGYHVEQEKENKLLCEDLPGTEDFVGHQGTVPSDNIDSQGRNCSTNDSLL

The assay addresses Beta-2 adrenergic receptor (Homo sapiens) (UniProt P07550). Description: beta2AR agonists via receptor internalization, confirmation, cell-based, FAP fluorogen, flow cytometry, single point, cherry pick 1 (AID 540358). The settings on record: Am2.2-beta2AR cells, at 10 µM, hits give low values.
Turning to `CCC(=O)c1ccc(OCC(=O)N2CCN(CC(=O)Nc3ccc(C)cc3)CC2)cc1`, the percent response (surface receptor) was 10.7% (active).
With `CC(Cc1ccccc1)NCCC(c1ccccc1)c1ccccc1` (stereo not drawn) the figure was 105% (inactive); with `O=C1NC(=O)C(CCc2ccccn2)(Cc2cccc(Cl)c2Cl)C(=O)N1c1ccc(Br)cc1` (stereo not drawn), 91.2% (inactive).
